Bioassay records deposited in PubChem BioAssay by National Center for Advancing Translational Sciences (NCATS).
Shown are actives, neighbours in structure and some others; about 2.8% of the full set was active somewhere.
IP6K1 inhibitor = inhibitors of human IP6K1 | Q92551 | IP6K1 kinase, ADP-Glo luminescence, 2 h; hits give low values | activity change, % (series mostly up to about 58 µM) | 0.81% of 140,000 active | AID 1645851; in the data active = activity change below about -25%; note: % is set by controls: 0 for no effect and ±100 for the full control effect
Target sequence (Q92551 whole entry, looked up): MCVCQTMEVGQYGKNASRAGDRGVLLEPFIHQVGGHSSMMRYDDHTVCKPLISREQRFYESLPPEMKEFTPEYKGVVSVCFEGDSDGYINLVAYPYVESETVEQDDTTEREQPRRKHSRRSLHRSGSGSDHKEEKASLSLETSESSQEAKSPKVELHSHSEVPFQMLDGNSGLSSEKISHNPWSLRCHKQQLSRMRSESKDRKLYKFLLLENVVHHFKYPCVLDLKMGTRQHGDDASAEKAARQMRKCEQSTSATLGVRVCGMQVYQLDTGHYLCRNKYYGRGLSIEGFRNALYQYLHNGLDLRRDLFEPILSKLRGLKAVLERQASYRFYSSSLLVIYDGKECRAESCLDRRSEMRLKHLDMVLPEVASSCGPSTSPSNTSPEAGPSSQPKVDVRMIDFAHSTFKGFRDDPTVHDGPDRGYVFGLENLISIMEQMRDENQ
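ADP-Glo luminescence measures ADP made by human IP6K1 during a 2 h RT reaction with ATP/IP6 (mix at 1.3 mM/130 uM); top library doses 57.5 and 19.1 uM final.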
HEK293 viab = reduces viability of HEK-293 SNCA reporter cells | AID 1671193 | 0.12% of 150,000 active | Potency, µM (doses to about 57.1 µM), for inactives: at the highest dose activity change, negative = cytotoxicity, hits mostly cytotoxic | HEK-293-SNCA-luc viability, GF-AFC fluorescence, 24 h;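 note: potency is the fitted concentration of half-maximal effect; 0% = DMSO-treated cells and -100% = medium-only wells without cells; nearly all actives have a fitted effect of over 30% in size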
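Cytotoxicity counterscreen: after 24 h compound treatment of genome-edited SNCA-luciferase HEK-293 cells, live-cell protease substrate GF-AFC read by fluorescence after 30 min; activity scaled between DMSO (0%) and medium-only (-100%), curves Hill-fitted.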
KDM5B inh = KDM5B demethylase inhibition | KDM5B demethylase, FDH-coupled NADH fluorescence (FDH is formaldehyde dehydrogenase) | 2.6% of 220,000 active | Potency, µM (doses to about 57.7 µM), hits mostly inhibitors | Q9UGL1; note: potency is the fitted concentration of half-maximal effect; 0% is about no effect; nearly all actives have a fitted effect of over 70% in size
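Here, H3K4me3 peptide (12.5 µM in substrate mix) is demethylated by KDM5BΔAP, 200 nM final, after 10 min compound exposure. Formaldehyde product is coupled through FDH (0.25 U/mL in mix) to NADH fluorescence; 30-min ΔRFU feeds dose-response curves.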
SNCA expr inhib = SNCA gene expression inhibition; HEK-293 SNCA-luciferase knock-in, luminescence, 24 h; Potency, µM (top dose mostly 57.2 µM), for the others: at the top dose activity change, negative = inhibition, most hits filed as inhibitors; 0.17% of 140,000 active; AID 1671194;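 note: potency is the fitted concentration of half-maximal effect; plate controls were DMSO cells for no effect and cell-free wells for full effect; nearly all actives have a fitted effect of over 45% in size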
* hit, by the source's call; i = inactive; ? = inconclusive; · = no result given; ! = not active in a repeat; [ ] = remark or other dose. Unless noted, calls come from the whole dose curve; as a rule, active = well fitted curve in the direction sought with a large enough effect; inconclusive = small, poorly fitted or top-dose-only effect, or another doubt; inactive = no such curve, though single readings can be large; an effect the other way counts as inactive or inconclusive.

SMILES | IP6K1 inhibitor | HEK293 viab | KDM5B inh | SNCA expr inhib
Cc1ccc2oc(C(=O)Nc3ccc(C)c(C)c3)cc(=O)c2c1 | · | · | i | ·
CCN(Cc1ccco1)C(=O)[C@@H]1CN(c2ncccn2)C[C@H]1COC | 1.6 | -3.3% | ? | 3.2%
COc1ccc(-c2nc(-c3c(C)noc3C)cc3c2cc(-c2ccccc2)n3C)cn1 | -10.0 | ? | 28.2µM* | ?
CC(C)c1noc([C@@H]2C[C@@H](O)CN2Cc2ccc(N(C)C)cc2)n1 | -6.1 | 4.8%[87.6 µM] | i | -2.1%[87.6 µM]
c1cnc2nc(C3CCNC3)[nH]c2c1 (configuration not stated) | 4.9 | -7.7%[87.6 µM] | ? | -18.5%[87.6 µM]
COc1ccc(CNC(=O)c2sccc2-c2ccccc2)cc1OC | · | · | i | ·
CCCn1cc2c3c(cccc31)CN(C(=O)COc1ccc(F)cc1)CC2 | 23.1 | 6.8% | 31.6µM* | -3.5%
Fc1ccc(-c2ccnc3nc(C4CCCO4)nn23)cc1 (configuration not stated) | 8.7 | 5.3% | ? | -2.9%
CS(=O)(=O)N(Cc1cccnc1)C1CN(C(=O)c2ccc3cc[nH]c3c2)C1 | 3.2 | 2.5% | 31.6µM* | -5.8%
COc1ccc(C(=O)NC2CCN(c3ccc4nnc(-c5ccccc5)n4n3)CC2)cc1 | 1.3 | · | · | ·
O=C(CCc1ccnc(N2CCCC2)c1)NCc1ccccc1Cl | 15.6 | 2.5% | ? | 20.8%
COCCN1C(=O)CO[C@H]2CN(c3ncccn3)C[C@H]21 | -7.4 | -5.7%[87.6 µM] | 35.5µM* | -10.1%[87.6 µM]
OCC1CCCCN1CCNc1nccc(-c2cccnc2)n1 (configuration not stated) | 7.7 | -3.8% | 25.1µM* | -12.4%
Cc1ccccc1-c1cccc(CCOc2cnc3c(ccn3CC(=O)O)c2)c1 | -16.2 | 4.7%[87.6 µM] | 39.8µM* | -8.1%[87.6 µM]
CC1CCC(N(C)C(=O)c2nn(-c3ccccc3)c(=O)c3ccccc23)CC1 (configuration not stated) | · | · | i | ·
Cc1ccc(S(=O)(=O)c2nnn3c2nc(N2CCCCC2)c2ccccc23)cc1 | 32.0 | 1.9% | i | -20.4%
O=C(NCC1CCCCC1)c1noc(-c2ccc[nH]c2=O)n1 | 5.5 | 4.5% | i | -20.3%
C[S+](=O)([O-])N1CC2(CCN(C(=O)CCC(=O)O)C2)Cc2ccccc21 (configuration not stated) | -1.4 | 1.5% | 39.8µM* | 24.4%
CN1CCOc2c(C(=O)NCc3cccnc3)cc(-c3ccc(CO)cc3)cc21 | -11.1 | -11.9%[87.6 µM] | 39.8µM* | 5.0%[87.6 µM]
Cc1ccc(-c2noc(COc3ccccc3C(=O)N3CCN(C)CC3)n2)cc1 | · | · | i | ·
COc1ccc(C(=O)Nc2ccc(-c3noc([C@@H]4CCCN4Cc4ccc(F)c(F)c4)n3)cn2)cc1 | -10.1 | -19.1% | 28.2µM* | -4.2%
CCOc1ccc(/C=C/c2nc(C#N)c(NCCCN3CCOCC3)o2)cc1 | · | · | i | ·
O=C(c1ccc(Nc2nccc(-c3cc4ccccc4s3)n2)cc1)N1CCC(N2CCCC2)CC1 | -1.1 | 29.9µM*! | · | ?
Cc1c(C(=O)N2CCOC(C)C2)cnn1-c1cccc(Cl)c1 (configuration not stated) | · | · | i | ·
CN(C)C(CNS(=O)(=O)c1cccs1)c1ccsc1 (configuration not stated) | · | · | i | ·
SMILES | IP6K1 inhibitor | HEK293 viab | KDM5B inh | SNCA expr inhib
COc1ccccc1-c1ccnc(-c2nnc(C)n2C2CCCCC2)c1 | -4.8 | -8.3%[87.6 µM] | ? | -33.5%[87.6 µM]
COc1ccc(Cc2nc3nccc(-c4ccncc4)n3n2)cc1 | 4.5 | 11.8% | i | 31.7%
COCCN1CC(CO)C2(CCN(Cc3c[nH]c4ccccc34)CC2)C1 (configuration not stated) | -14.2 | -8.8% | i | -23.2%
CC(C)c1cc(C(=O)N2CC[C@H](N3CCOCC3)[C@H](CCCO)C2)nc(N)n1 | 7.3 | -7.0% | i | 6.2%
COc1ccc(-c2nc3cnccn3c2NCCC(=O)Nc2ccc(C)cc2C)cc1 | 1.3 | ? | 25.1µM* | 32.4%
O=C(c1cc(F)cc(Cl)c1)N1CCc2nc(-c3cccc(F)c3)[nH]c2C1 | 7.7 | ? | i | -6.5%
COc1cccc(CN2CCNc3cnc(-c4ccccc4)cc3C2)c1 | -14.1 | -8.0%[87.6 µM] | 35.5µM* | 13.6%[87.6 µM]
COCCNC(=O)c1nc(-c2ccccc2OC)c2ccccn12 | 10.5 | 6.0%[87.6 µM] | i | 1.5%[87.6 µM]
Cc1cc(C(=O)NCC2Cn3cccc3CN2C)nn1C (configuration not stated) | 5.0 | -0.3% | 25.1µM* | 5.4%
Cc1ccc(Nc2nc3nonc3nc2Nc2cccc(C(F)(F)F)c2)cc1Cl | -4.8 | -18.6% | i | -23.5%
CCC(C(=O)NCCc1c[nH]c2cc(OC)ccc12)c1ccccc1 (configuration not stated) | · | · | i | ·
